# Test results reported in PubChem BioAssay AID2472 (National Center for Advancing Translational Sciences (NCATS), 2010).
# The campaign covered roughly 290,000 compounds. About 2,000 (0.69%) were called active. This excerpt belongs to a sample that is enriched for actives. Unmarked numbers belong to inactive results. Cut-off read from the data, not from the text of the source: active = activity change below about -30%; inactive = the rest, inconclusive results apart.
# Experiment: qHTS Assay for Inhibitors of Fructose-1,6-bisphosphate Aldolase from Giardia Lamblia: Coupling assay counterscreen
# Conditions: coupling enzyme system counterscreen, AmpLite Red fluorescence; at 58.2 µM (top of the series)
# How it was run: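 Final compound at 57.5 uM, incubated 10 min at RT with coupling enzyme reagent (glyceraldehyde-3-phosphate), then 20 min with substrate and AmpLite Red detection. Fluorescence read at 525/598 nm; tests interference with the coupling assay, not aldolase inhibition.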
# % is set by controls: 0 for no effect and ±100 for the full control effect.
row,Structure (SMILES),"activity change, negative = inhibition"
1,Cc1ccc(C(=O)Nc2cccc3ncccc23)cc1[N+](=O)[O-],0.485%
2,CCOc1ccccc1/C=N/NC(=O)CNC(=O)COc1ccccc1,-43.5% (active)
3,Cc1cccnc1NC(=O)CSc1nnc(COc2ccc(C(C)C)cc2)n1C,-3.92%
4,CCSc1nsc(NC(=O)Nc2cccc(C(C)=O)c2)n1,-3.71%
5,CCN(CC)c1ccc(/C=N/Nc2nc(C)cc(C)n2)c(O)c1,-8.39%
6,C[C@@H](O)[C@@H]1NC(=O)[C@H](CCCCN)NC(=O)[C@H](Cc2c[nH]c3ccccc23)NC(=O)[C@H](Cc2ccccc2)NC(=O)[C@H](Cc2ccccc2)NC(=O)[C@H](CC(N)=O)NC(=O)[C@H](CCCCN)NC(=O)[C@@H](NC(=O)[C@@H]2CCCN2)CSSC[C@@H](C(=O)N[C@@H](CCCCN)C(=O)O)NC(=O)[C@H](CO)NC(=O)[C@H](CO)NC(=O)[C@H](Cc2ccccc2)NC1=O,-0.403%
7,CC(C)(C)c1cc(C(=O)N/N=C/c2ccc([N+](=O)[O-])s2)n[nH]1,1.27%
8,O=C(CC(n1cncn1)C(Cl)(Cl)Cl)c1ccc([N+](=O)[O-])cc1 (stereo not given),-0.311%
9,CCn1nccc1C(=O)Nc1ccc(Cl)c(Cl)c1,0.939%
10,COc1ccc(Br)cc1C1C2C=CCC(C)C2C(=O)N1Cc1ccccc1 (stereo not given),4.05%
11,CN(C)c1ccc(S(=O)(=O)NCC(=O)NCC2CCCCC2)cc1[N+](=O)[O-],-0.658%
12,COc1cc(NC(=O)C2CCN(c3cnccn3)CC2)cc(OC)c1,-3.56%
13,O=[N+]([O-])c1cccc2ncccc12,0.0628%
14,Cc1cccc(C(=O)Nc2ccc(C(=O)/C=C/c3cccs3)cc2)c1,-6.98%
15,CC(=O)Nc1ccc(OCC(=O)NCc2ccc(C)cc2)cc1,0.378%
16,Cc1onc(-c2ccccc2Cl)c1C(=O)OCC(=O)c1ccccc1,-1.67%
17,Cc1ccccc1-n1nc(C)c2c1N=C1C(Cl)=CC(Cl)=CN1C2c1ccc(C(=O)O)cc1 (stereo not given),-39.1% (active)
18,O=C(CSc1cccc[n+]1[O-])c1ccc(-c2ccccc2)cc1,-0.455%
19,CC(C)N(C(=O)c1ccc(-c2ccccc2F)cc1)C(C)C,-0.0112%
20,O=C(O)CCC(=O)NCc1ccc2[nH]c3c(c2c1)CCCC3,-41.3% (active)
21,CN1CCN(/N=C2/C(=O)Nc3ccc([N+](=O)[O-])cc32)CC1,-19.1%
22,CCCCCCCCCc1ccc(OCCOCCOCCOCCOCCOCCOCCOCCOCCO)cc1,0.692%
23,COc1ccc(-c2ccc(OC)c(C3C4C=CCC(C)C4C(=O)N3Cc3ccccc3)c2)cc1C (stereo not given),-0.316%

row,Structure (SMILES),"activity change, negative = inhibition"
1,CC(=O)N(C1=C(Cl)C(=O)c2ccccc2C1=O)c1ccc(C(=O)O)cc1,-85.1% (active)
2,Cc1cc(C)c(C2C3=C(Nc4c2c(C)nn4-c2ccccn2)c2ccccc2C3=O)c(C)c1 (stereo not given),-0.679%
3,Oc1ccc2ccccc2c1N=Nc1nccs1,-6.8%
4,CC(C)N1CCc2c(sc(NC(=O)Cc3ccccc3)c2C#N)C1,-3%
5,CCn1nccc1C(=O)Nc1ccc(S(=O)(=O)NC23CC4CC(CC(C4)C2)C3)cc1,-40.9% (active)
6,Cc1cccc(OCC(=O)NCCNC(=O)c2cccnc2)c1,0.0752%
7,CC(C)CC[n+]1ccn(C2=C([O-])c3ccccc3C(=O)/C2=N\S(=O)(=O)c2ccccc2)c1,-54.9% (active)
8,C=C1C([C@@]2(C)C(OC(C)=O)CC(=O)O[C@@](C)(COC(C)=O)C2CC(=O)OC)C(OC=O)C(OC(=O)C(O)C(C)CC)[C@]2(C)C(c3ccoc3)CC(=O)C12O (stereo not given in full),-3.85%
9,N#Cc1c(-c2ccccc2)cc(-c2ccccc2)nc1SCC(=O)O,5.25%
10,COc1ccc2c(c1)N(C)/C(=C1/SC(=S)N(NC(C)=O)C1=O)S2,-2.99%
11,O=[N+]([O-])c1ccc(N(CCO)Cc2ccccc2)c([N+](=O)[O-])c1,-1.63%
12,O=C(Nc1cccc2ncccc12)C(Cl)(Cl)Cl,0.503%
13,COc1ccccc1OCc1nnc(SCC(N)=O)n1-c1ccccc1,-0.0181%
14,Cc1cc(C)cc(NC(=O)NCc2ccccn2)c1,-0.5%
15,COc1ccc2c(c1)C(=C(C#N)C#N)C(=O)N2CCc1ccccc1,-35.5% (active)
16,CCOC(=O)c1cc2c(ccn2C)n1CC(=O)N1CCC(C)CC1,-41.2% (active)
17,CC(=O)Oc1cc2c(C(=O)NCCN3CCOCC3)c(C)oc2c2ccccc12,-40.7% (active)
18,CCCCC/C=C\C/C=C\C/C=C\CCCCC(=O)NCC(=O)O,4.26%
19,Cc1ccccc1-n1nc(C)c2cc(C(=O)NC3CC3)sc21,5.2%
20,COC1=C(N2CCOCC2)C(=O)c2ccccc2C1=O,-31.1% (active)
21,Cc1ccc(NC(=O)CN2C(=O)NC(C)(c3ccc(Cl)cc3)C2=O)c(Br)c1 (stereo not given),8.8e-05%
22,CCOC(=O)C1CCCN(S(=O)(=O)c2ccc(-n3cnnn3)c(C)c2)C1 (stereo not given),2.06%
